Laboratory results published in PubChem BioAssay AID1159580 (chemical genetic matrix, 2015).
Screen size: about 5,500 compounds; about 2,000 (36%) were called active. Roughly 18% stayed inconclusive and do not appear here. Rule as the data show it: active = normalized growth mostly below about 0.91 (no sharp cut-off); inconclusive = no clear call, values can overlap the other calls; inactive = mostly above about 0.92. Some of the results follow.

Test: chemical genetic growth profiling, strain panel (AID 1159580);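 also: tested at 20 µM; growth read once vehicle control cultures reached saturation at 30 °C; 1 = growth at the plate median or of vehicle wells; lower values mean less growth of the strain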
Details: growth OD
[1] = S. cerevisiae deletion strains, locus YDL101C, strain DUN1, hits give low values
[2] = S. cerevisiae deletion strains, locus YHR030C, strain SLT2, hits give low values

Measured: normalized growth

N#Cc1ccc2[nH]cc(CCN(Cc3ccccc3)Cc3ccccc3)c2c1
inactive: S. cerevisiae deletion strains, locus YAR019C, strain CDC15, hits give low values 0.989 | S. cerevisiae deletion strains, locus YBL105C, strain PKC1, hits give low values 0.991 | S. cerevisiae deletion strains, locus YBR135W, strain CKS1, hits give low values 0.99 | S. cerevisiae deletion strains, locus YBR136W, strain MEC1, hits give low values 0.984 | S. cerevisiae deletion strains, locus YBR160W, strain CDC28, hits give low values 0.989 | S. cerevisiae deletion strains, locus YDL017W, strain CDC7, hits give low values 0.99 | S. cerevisiae deletion strains, locus YDL028C, strain MPS1, hits give low values 0.977 | [1] 0.98 | S. cerevisiae deletion strains, locus YDL108W, strain KIN28, hits give low values 0.983 | S. cerevisiae deletion strains, locus YDL132W, strain cdc53, hits give low values 0.985 | S. cerevisiae deletion strains, locus YDL214C, strain PRR2, hits give low values 0.943 | S. cerevisiae deletion strains, locus YDR052C, strain DBF4, hits give low values 0.992 | S. cerevisiae deletion strains, locus YDR054C, strain cdc34, hits give low values 0.978 | S. cerevisiae deletion strains, locus YDR226W, strain ADK1, hits give low values 0.978 | S. cerevisiae deletion strains, locus YDR477W, strain SNF1, hits give low values 0.969 | S. cerevisiae deletion strains, locus YER123W, strain YCK3, hits give low values 0.918 | S. cerevisiae deletion strains, locus YER133W, strain GLC7, hits give low values 0.964 | S. cerevisiae deletion strains, locus YFL009W, strain cdc4, hits give low values 0.982 | S. cerevisiae deletion strains, locus YFL029C, strain CAK1, hits give low values 0.986 | S. cerevisiae deletion strains, locus YFR003C, strain YPI1, hits give low values 0.992 | S. cerevisiae deletion strains, locus YFR019W, strain FAB1, hits give low values 0.967 | S. cerevisiae deletion strains, locus YFR028C, strain CDC14, hits give low values 0.982 | S. cerevisiae deletion strains, locus YGR040W, strain KSS1, hits give low values 0.956 | S. cerevisiae deletion strains, locus YGR052W, strain FMP48, hits give low values 1.05 | S. cerevisiae deletion strains, locus YGR092W, strain DBF2, hits give low values 0.943 | [2] 1.13 | S. cerevisiae deletion strains, locus YHR079C, strain IRE1, hits give low values 1.07 | S. cerevisiae deletion strains, locus YHR082C, strain KSP1, hits give low values 1.05 | S. cerevisiae deletion strains, locus YHR205W, strain SCH9, hits give low values 0.962 | S. cerevisiae deletion strains, locus YIL147C, strain SLN1, hits give low values 0.987 | S. cerevisiae deletion strains, locus YJL095W, strain BCK1, hits give low values 1.07 | S. cerevisiae deletion strains, locus YJL128C, strain PBS2, hits give low values 0.953 | S. cerevisiae deletion strains, locus YJL157C, strain FAR1, hits give low values 0.954 | S. cerevisiae deletion strains, locus YJR016C, strain ILV3, hits give low values 0.991 | S. cerevisiae deletion strains, locus YJR066W, strain TOR1 (second series), hits give low values 0.926 | S. cerevisiae deletion strains, locus YJR066W, strain TOR1, hits give low values 1.07 | S. cerevisiae deletion strains, locus YKL048C, strain ELM1, hits give low values 0.964 | S. cerevisiae deletion strains, locus YKL067W, strain YNK1, hits give low values 0.969 | S. cerevisiae deletion strains, locus YKL101W, strain HSL1, hits give low values 0.954 | S. cerevisiae deletion strains, locus YKL193C, strain SDS22, hits give low values 0.987 | S. cerevisiae deletion strains, locus YKL203C, strain TOR2, hits give low values 1.04 | S. cerevisiae deletion strains, locus YLR113W, strain HOG1, hits give low values 1.01 | S. cerevisiae deletion strains, locus YLR133W, strain CKI1, hits give low values 0.98 | S. cerevisiae deletion strains, locus YLR403W, strain SFP1, hits give low values 0.962 | S. cerevisiae deletion strains, locus YML070W, strain DAK1, hits give low values 0.95 | S. cerevisiae deletion strains, locus YMR001C, strain CDC5, hits give low values 0.988 | S. cerevisiae deletion strains, locus YMR205C, strain PFK2 (second series), hits give low values 0.972 | S. cerevisiae deletion strains, locus YMR277W, strain FCP1, hits give low values 0.993 | S. cerevisiae deletion strains, locus YNL006W, strain LST8, hits give low values 0.983 | S. cerevisiae deletion strains, locus YNL020C, strain ARK1, hits give low values 0.98 | S. cerevisiae deletion strains, locus YNL161W, strain CBK1, hits give low values 0.993 | S. cerevisiae deletion strains, locus YNL183C, strain NPR1, hits give low values 1.05 | S. cerevisiae deletion strains, locus YNL207W, strain RIO2, hits give low values 0.979 | S. cerevisiae deletion strains, locus YNL222W, strain SSU72, hits give low values 0.986 | S. cerevisiae deletion strains, locus YNL307C, strain MCK1 (second series), hits give low values 0.98 | S. cerevisiae deletion strains, locus YOL078W, strain AVO1, hits give low values 0.987 | S. cerevisiae deletion strains, locus YOL136C, strain PFK27, hits give low values 0.957 | S. cerevisiae deletion strains, locus YOR061W, strain CKA2, hits give low values 0.955 | S. cerevisiae deletion strains, locus YOR119C, strain RIO1, hits give low values 1.01 | S. cerevisiae deletion strains, locus YOR231W, strain MKK1, hits give low values 1.06 | S. cerevisiae deletion strains, locus YOR329C, strain SCD5, hits give low values 0.993 | S. cerevisiae deletion strains, locus YPL031C, strain PHO85, hits give low values 0.97 | S. cerevisiae deletion strains, locus YPL153C, strain RAD53, hits give low values 0.954 | S. cerevisiae deletion strains, locus YPL204W, strain HRR25, hits give low values 0.97 | S. cerevisiae deletion strains, locus YPL209C, strain IPL1, hits give low values 0.994 | S. cerevisiae deletion strains, locus YPL256C, strain CLN2, hits give low values 1.05 | S. cerevisiae deletion strains, locus YPR025C, strain CCL1, hits give low values 0.992 | S. cerevisiae deletion strains, locus YPR106W, strain ISR1, hits give low values 0.984 | S. cerevisiae deletion strains, locus YPR111W, strain DBF20, hits give low values 0.976 | S. cerevisiae deletion strains, strain NNK1, hits give low values 0.983 | S. cerevisiae deletion strains, strain TSCII, hits give low values 0.993

N#CCS(=O)(=O)c1cccs1
inactive: S. cerevisiae deletion strains, locus YAL013W, strain DEP1, hits give low values 0.988 | S. cerevisiae deletion strains, locus YBR229C, strain ROT2, hits give low values 1 | [1] 0.983 | S. cerevisiae deletion strains, locus YDR150W, strain NUM1, hits give low values 0.94 | S. cerevisiae deletion strains, locus YEL061C, strain CIN8, hits give low values 1.01 | S. cerevisiae deletion strains, locus YGR078C, strain PAC10, hits give low values 0.979 | [2] 0.996 | S. cerevisiae deletion strains, locus YHR087W, strain rtc3, hits give low values 1 | S. cerevisiae deletion strains, locus YJR043C, strain POL32, hits give low values 0.949 | S. cerevisiae deletion strains, locus YJR075W, strain HOC1, hits give low values 0.993 | S. cerevisiae deletion strains, locus YLR039C, strain RIC1, hits give low values 1.1 | S. cerevisiae deletion strains, locus YLR058C, strain SHM2 (second series), hits give low values 1 | S. cerevisiae deletion strains, locus YLR085C, strain ARP6, hits give low values 0.999 | S. cerevisiae deletion strains, locus YLR262C, strain YPT6, hits give low values 1.12 | S. cerevisiae deletion strains, locus YML094W, strain GIM5, hits give low values 0.975 | S. cerevisiae deletion strains, locus YMR219W, strain ESC1, hits give low values 1 | S. cerevisiae deletion strains, locus YMR263W, strain SAP30, hits give low values 0.961 | S. cerevisiae deletion strains, locus YNL153C, strain GIM3, hits give low values 0.968 | S. cerevisiae deletion strains, locus YNL298W, strain CLA4 (second series), hits give low values 1 | S. cerevisiae deletion strains, locus YNL322C, strain KRE1, hits give low values 1.02 | S. cerevisiae deletion strains, locus YNR030W, strain Alg12, hits give low values 0.989 | S. cerevisiae deletion strains, locus YPL055C, strain LGE1, hits give low values 0.92 | S. cerevisiae deletion strains, locus YPL241C, strain CIN2, hits give low values 0.983 | S. cerevisiae deletion strains, locus YPR135W, strain CTF4, hits give low values 0.885 | S. cerevisiae strains, strain wild type, hits give low values 1.01
